The list is not random: actives were taken first. Their share in the collection is about 6.5%.
FMDV antiviral: antivirals against foot and mouth disease virus; 410,000 compounds, 1.2% hits; Potency, µM (series often up to 57.9 µM), inactives show at the top dose activity change, negative = inhibition, usual class: inhibitors; FMDV antiviral cell-based qHTS; calls by dose curve; tested in HEK293T cells; note: read-out not given here; potency is the fitted concentration of half-maximal effect; nearly all actives have a fitted effect of over 45% in size
VACV mCherry inh: inhibitors of vaccinia virus infection (mCherry reporter signal). Potency, µM (top dose mostly 36.5 µM), for the others: top-dose activity change, negative = inhibition, most hits filed as inhibitors. 310,000 compounds, 0.63% hits. AID 720579. Vaccinia virus mCherry reporter infection, fluorescence; calls by dose curve; tested in A549 cells; note: potency is the fitted concentration of half-maximal effect; nearly all actives have a fitted effect of over 35% in size
VACV Venus inh: inhibitors of vaccinia virus (Venus reporter); 330,000 compounds, 0.46% hits; Vaccinia virus Venus reporter expression, fluorescence; Potency, µM (titrated, usually from 36.5 µM), for the others: at the top dose activity change, negative = inhibition, most hits filed as inhibitors; calls by dose curve; tested in A549 cells; note: potency is the fitted concentration of half-maximal effect; nearly all actives have a fitted effect of over 30% in size
HCMV antiviral: inhibitors of human cytomegalovirus | HFF cells, HCMV-luciferase reporter, 72 h; active compounds read low | activity change, negative = inhibition, % at 57.5 µM | AID 1259415 | 410,000 compounds, 4.5% hits; in the data active = activity change below about -60%; inconclusive = no clear call, values can overlap the other calls; inactive = above about -39%
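Human foreskin fibroblasts infected with luciferase-reporter HCMV at MOI 1 PFU/cell, compounds at two doses. Luciferase measured 72 h post infection; normalized to buffer-only basal and Salinomycin (10uM) controls.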
Lassa entry inh: blocks Lassa virus binding to or entry into cells; Potency, µM (top dose mostly 37.9 µM), for the others: top-dose activity change, negative = inhibition, most hits filed as inhibitors; AID 540256; Lassa virus pseudotype entry inhibition, cell reporter; 300,000 compounds, 1.2% hits; calls by dose curve; tested in HEK293 cells; note: potency is the fitted concentration of half-maximal effect; nearly all actives have a fitted effect of over 50% in size
MARV entry inh: blocks Marburg virus binding to or entry into cells. Marburg virus pseudotyped entry inhibition, cell reporter. Potency, µM (doses to about 37.8 µM), for inactives: top-dose activity change, negative = inhibition, most hits filed as inhibitors. 300,000 compounds, 1.8% hits. AID 540276; calls by dose curve; tested in HEK293 cells; note: potency is the fitted concentration of half-maximal effect
An asterisk follows results filed as active; [ ] = dose if it differs, or a comment. % is set by controls: 0 for no effect and ±100 for the full control effect.

How did Cc1cccc(C)c1OCc1nnc(SCC(=O)O)n1-c1c(C)cccc1C do in these assays?
HCMV antiviral: -7.3

Results for CCOC(=O)C1CCCN(C(=O)c2cnn(-c3nccc(-c4cc(C)sc4C)n3)c2C)C1 (configuration not stated) ?
FMDV antiviral: 26.1%; VACV mCherry inh: -11.4%; VACV Venus inh: 0.1%

How did COc1ccc(CCn2nnnc2C2(c3ccc(C)cc3)CC2)cc1 do in these assays?
Lassa entry inh: -20.8%; MARV entry inh: -4.9%

What do the screens show for `COC(=O)[C@H](Cc1ccc(C#Cc2ccccc2)cc1)NC(=O)C[C@H]1CCCN(C(=N)N)C1`?
FMDV antiviral: -16.6%

What do the screens show for `Cc1cc(C(=O)NCCCN(C)C)c2ccccc2n1`?
FMDV antiviral: -15.3%; VACV mCherry inh: -14.7%; VACV Venus inh: 1.3%; HCMV antiviral: -16.0

Results for O=C(/C=C/c1ccc(Cl)cc1)NCc1cccs1 ?
FMDV antiviral: 4.3%; VACV mCherry inh: inactive; VACV Venus inh: -17.2%; HCMV antiviral: -9.8; Lassa entry inh: 5.8µM*; MARV entry inh: -3.5%

What do the screens show for `CCOC(=O)COc1ccc2ccccc2c1/C=C/[N+](=O)[O-]`?
FMDV antiviral: 12.6µM*; VACV mCherry inh: -18.5%; VACV Venus inh: -7.9%; HCMV antiviral: -98.7*; Lassa entry inh: inconclusive; MARV entry inh: 4.47µM*

Results for CNc1ccccc1C(=O)N1CCc2c([nH]c3ccccc23)C1=O ?
FMDV antiviral: 44.4%; VACV mCherry inh: -10.5%; VACV Venus inh: -4.9%

How did COc1cc(OC)c(/C=C/c2ccncn2)c(OC)c1 do in these assays?
VACV mCherry inh: -4.4%; VACV Venus inh: -8.0%

How did COc1ccc(OC)c2[nH]c(C(=O)N/N=C/c3ccccc3O)cc12 do in these assays?
FMDV antiviral: inconclusive; VACV mCherry inh: inconclusive; VACV Venus inh: inconclusive; HCMV antiviral: -92.5*

What do the screens show for `COc1ccccc1Nc1nc(-c2ccccc2)nc2ccccc12`?
FMDV antiviral: -7.6%; HCMV antiviral: inconclusive

How did O=[N+]([O-])c1ccc(CN2[C@H](COCc3ccccc3)C=CS2(=O)=O)cc1 do in these assays?
HCMV antiviral: -29.2

Results for Cc1ccc(NC(=O)C2CCCN(C(=O)c3ccc(Cl)cc3)C2)cc1S(=O)(=O)N1CCOCC1 (configuration not stated) ?
FMDV antiviral: inconclusive; VACV mCherry inh: inactive; VACV Venus inh: -26.0%; HCMV antiviral: -72.4*; Lassa entry inh: inconclusive; MARV entry inh: inconclusive

How did Oc1ccc(/C=C/c2cc(O)cc(O)c2)cc1 do in these assays?
FMDV antiviral: inconclusive; VACV mCherry inh: inconclusive; VACV Venus inh: -7.6%; HCMV antiviral: 64.1; Lassa entry inh: 7.3µM*; MARV entry inh: 3.16µM*

Results for Cc1csc(Sc2ccc(S(=O)(=O)N3CCCC3)cn2)n1 ?
FMDV antiviral: 9.4%; VACV mCherry inh: 8.91µM*; VACV Venus inh: inconclusive; HCMV antiviral: -34.5; Lassa entry inh: 2.1%; MARV entry inh: inconclusive

Results for O=C(Nc1ccc(Cl)c(C(F)(F)F)c1)C1Cc2c(-c3ccccc3)ccnc2O1 (configuration not stated) ?
FMDV antiviral: -27.0%; VACV mCherry inh: inactive; VACV Venus inh: -6.7%; HCMV antiviral: -83.8*

Results for CCNC(=O)/C(C#N)=C/c1c(N2CCCCCC2)nc2c(C)cccn2c1=O ?
FMDV antiviral: -2.3%; VACV mCherry inh: inconclusive; VACV Venus inh: inconclusive; HCMV antiviral: inconclusive; Lassa entry inh: 8.91µM*; MARV entry inh: inconclusive

Results for CCCCn1c(=N)n(CC(O)COc2cccc(C)c2)c2ccccc21 (configuration not stated) ?
FMDV antiviral: inconclusive; HCMV antiviral: -63.1*; Lassa entry inh: inconclusive; MARV entry inh: inconclusive
